20 compounds from PubChem BioAssay (NCI) can be followed below.

Assay [1] in a line: NCI Yeast Anticancer Drug Screen. Data for the rad50 strain (AID 155).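 Note: 0% = growth of vehicle-only cultures of the same strain.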 As to conditions: S. cerevisiae rad50 strain growth inhibition; at 50.0 µM; stronger effect = higher value. A digest of the protocol:
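Inhibition values express reduced yeast growth in compound-treated cultures relative to vehicle-treated controls.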

Assay [2] is described as follows: NCI Yeast Anticancer Drug Screen. Data for the mec2-1 strain (AID 157). As to conditions: S. cerevisiae mec2-1 strain, at 50.0 µM, stronger effect = higher value. A digest of the protocol:
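Mutant yeast (mec2-1) grown with compound; growth inhibition relative to vehicle control reported.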

A short description of assay [3]: NCI Yeast Anticancer Drug Screen. Data for the sgs1 mgt1 strain (AID 161).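 Note: 0% = growth of cultures given vehicle only.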 As to conditions: S. cerevisiae sgs1 mgt1 strain, at 50.0 µM, stronger effect = higher value. In outline:
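This yeast growth screen uses a strain with defined DNA-repair lesions; compound-treated growth is compared with vehicle-treated growth.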

Assay [4] in a line: NCI Yeast Anticancer Drug Screen. Data for the cln2 rad14 strain (AID 165).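 Note: 0% = growth equal to vehicle treated cultures.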 As to conditions: S. cerevisiae cln2 rad14 strain, at 50.0 µM, stronger effect = higher value. In outline:
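Readout is yeast growth inhibition versus vehicle-treated controls, using a strain with cln2 and rad14 alterations exposed to compound.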

Assay [5] is described as follows: NCI Yeast Anticancer Drug Screen. Data for the bub3 strain (AID 167). Particulars: S. cerevisiae bub3 mutant strain, at 50.0 µM, stronger effect = higher value. A digest of the protocol:
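Steps: expose the mutant yeast strain to compound; grow alongside vehicle-treated cultures; measure growth; express inhibition against the vehicle cultures.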

Assay [6] in a line: NCI Yeast Anticancer Drug Screen. Data for the mlh1 rad18 strain (AID 175). As to conditions: S. cerevisiae mlh1 rad18 strain growth inhibition; at 50.0 µM; stronger effect = higher value. In outline: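 Genetically defined yeast (DNA repair-deficient) exposed to compounds; growth inhibition determined relative to vehicle.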

This is part of a sample that, as a whole, favours compounds with a hit. Of some 79,000 tested, about 15% had one in any assay. A number with no mark means an inactive call. The source made the active and inactive calls. Cut-off read from the data, not from the text of the source: active = growth inhibition above about 70%; inactive = the rest.

`Cc1cc(OC(N)=S)cc(C)c1Cl`: the growth inhibition in assay [1] is 20.6%; in assay [2] it was 4.2%; in assay [3] it was 7.6%; in assay [4], -6.25%; in assay [5] it was 3.4%; in assay [6], -2.1%.

As for `CC(C)CCC[C@@H](C)[C@H]1CC[C@@]2(C)[C@@H]3CC[C@@H]4C(=O)CC[C@]4(C)[C@H]3CC[C@]12C`, the growth inhibition in assay [1] is 31.3%; in assay [2], 1.5%; in assay [3], 41.5%; in assay [4], 26.8%; in assay [5], 1.6%; in assay [6] it was 42.1%.

For the compound `CC1(C)CCCC2(C)C(C(=O)O)C3CCC45OC3(CC12)OC(=O)C4C1(C)CCCC(C)(C)C1CC5=O` (stereo not given), the growth inhibition in assay [1] was 2.15%; in assay [2] it was 5.65%; in assay [3], -0.9%; in assay [4], 2.85%; in assay [5], -2.1%; in assay [6], 9.25%.

On to `Cc1[nH]c(=O)[nH]c(=O)c1CCS`, for which the growth inhibition in assay [1] is -12.2%; in assay [2] it was 1.2%; in assay [3], 5.3%; in assay [4], 37.5%; in assay [5] it was -20%; in assay [6], -13.2%.

Take `CSC1(C)C(=O)Nc2ccccc21` (stereo not given): the growth inhibition in assay [1] was -4.15%; in assay [2] it was -9.65%; in assay [3], -0.35%; in assay [4], -20.8%; in assay [5] it was -36.3%; in assay [6], 3.6%.

Turning to `Cc1ccc(NC(Nc2ccc(C)c(Cl)c2)C(Cl)(Cl)Cl)cc1Cl`, the growth inhibition in assay [1] was 9.65%; in assay [2], -24%; in assay [3] it was -5.7%; in assay [4] it was -7.7%; in assay [5], 5.75%; in assay [6] it was -15.3%.

In the case of `COc1ccc(/C=C2\N=C(SC)NC2=O)cc1`, the growth inhibition in assay [1] was -8.35%; in assay [2], 0.2%; in assay [3], 25.9%; in assay [4] it was 0.95%; in assay [5] it was 2%; in assay [6], -24.9%.

Consider `CC1=C(C(=O)Nc2ccccc2)C(c2ccc(C3C(C(=O)Nc4ccccc4)=C(C)NC(C)=C3C(=O)Nc3ccccc3)cc2)C(C(=O)Nc2ccccc2)=C(C)N1`, for which the growth inhibition in assay [1] was 70% (active); in assay [2], 71.6% (active); in assay [3], 53%; in assay [4], 41.5%; in assay [5], 82.5% (active); in assay [6] it was 84.8% (active).

For the compound `O=C(NCCCN(CCCCN(CCCNC(=O)C(F)(F)F)Cc1ccc2ccccc2c1)Cc1ccc2ccccc2c1)C(F)(F)F`, the growth inhibition in assay [1] was 83.4% (active); in assay [2], 87.3% (active); in assay [3], 88.5% (active); in assay [4], 88.2% (active); in assay [5], 87% (active); in assay [6], 92.5% (active).

As for `Cc1cc2c(C)nn(Cc3ccc(Cl)cc3)c2c(C#N)c1C`, the growth inhibition is 25.4% in assay [1]; -8.85% in assay [2]; 15.6% in assay [3]; 2.85% in assay [4]; 22.1% in assay [5]; 18.9% in assay [6].

Consider `CC(=O)Nc1ncc(CCC2OCCO2)c(=O)[nH]1`, for which the growth inhibition in assay [1] is -0.55%; in assay [2], -25.1%; in assay [3] it was 19.6%; in assay [4], -0.25%; in assay [5] it was 7.65%; in assay [6] it was 6.85%.

Take `O=C1C=CC2CCC1C2` (stereo not given): the growth inhibition in assay [1] is 24.8%; in assay [2], -6.25%; in assay [3], -20.5%; in assay [4], 26.6%; in assay [5] it was -38.8%; in assay [6] it was -29.3%.

For the compound `c1ccc(CNCCN(Cc2ccccc2)Cc2ccccc2)cc1`, the growth inhibition in assay [1] was 31.6%; in assay [2] it was -1.8%; in assay [3], 36.4%; in assay [4], -11.8%; in assay [5], 30.4%; in assay [6], 25.7%.

Take `N#CCNC=O`: the growth inhibition in assay [1] was -2.9%; in assay [2] it was 7.35%; in assay [3], -13.4%; in assay [4], -11.9%; in assay [5], 2.8%; in assay [6], -11.5%.

Consider `CCCCCCCCCCCCCCCCCC(=O)Oc1ccc(OCc2ccccc2)cc1`, for which the growth inhibition is -13.5% in assay [1]; -25.6% in assay [2]; -11.4% in assay [3]; 16.2% in assay [4]; -11.4% in assay [5]; -16.6% in assay [6].

On to `CC(C)(C)OC(=O)N1CCCC1C(=O)Oc1ccc([N+](=O)[O-])cc1` (stereo not given), for which the growth inhibition is 31.6% in assay [1]; 19.4% in assay [2]; 11.4% in assay [3]; 3.55% in assay [4]; 6.25% in assay [5]; 58.5% in assay [6].

Regarding `COC(=O)C1CCCN1C(=O)c1ccccc1` (stereo not given), the growth inhibition in assay [1] is 3.6%; in assay [2], -0.4%; in assay [3], -16.2%; in assay [4] it was -36.8%; in assay [5], -5%; in assay [6] it was 11.6%.

For the compound `O=C(NC1CCCCC1)/C(=C\c1ccc(/C=C(/NC(=O)c2ccccc2)C(=O)NC2CCCCC2)cc1)NC(=O)c1ccccc1`, the growth inhibition was -9.95% in assay [1]; -26.9% in assay [2]; 9.5% in assay [3]; -34.5% in assay [4]; -22.6% in assay [5]; -20.8% in assay [6].

With `O=C(O)C1CC1(C(=O)O)C(=O)O` (stereo not given), the growth inhibition in assay [1] was 9.75%; in assay [2] it was 4.05%; in assay [3], -6.95%; in assay [4] it was 3.45%; in assay [5], -0.05%; in assay [6] it was -1.1%.

As for `O=C1NN2CCN=C2c2ccccc21`, the growth inhibition was -60.5% in assay [1]; -30% in assay [2]; -22.7% in assay [3]; -16.4% in assay [4]; -6.5% in assay [5]; -16.4% in assay [6].
